Sampled rows, rich in hits. Any-hit rate of the full collection: about 6%.
Tau ThT inhib = qHTS for Inhibitors of Tau Fibril Formation, Thioflavin T Binding. recombinant tau K18 P301L, heparin-induced fibrillization, ThT fluorescence. Potency, µM (titrated, usually from 57.4 µM), inactives show at the highest dose activity, negative = inhibition, hits mostly inhibitors. 270,000 compounds, 2.1% hits. AID 1460, 2008; also: nearly all actives have a fitted effect of over 55% in size
Target sequence (P10636 561-689 P618L limits assumed): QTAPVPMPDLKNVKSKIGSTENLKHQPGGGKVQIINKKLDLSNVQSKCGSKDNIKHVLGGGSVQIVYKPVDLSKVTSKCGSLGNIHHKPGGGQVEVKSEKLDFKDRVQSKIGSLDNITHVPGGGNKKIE
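Aggregation was driven by heparin (20 uM final) acting on recombinant tau […] bearing P301L in 100 mM sodium acetate pH 7; fibrils were detected with Thioflavin T.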
VDR inh = Inhibitors of the vitamin D receptor (VDR): qHTS; Vitamin D3 receptor (Homo sapiens), P11473; VDR-SRC2-3 peptide fluorescence polarization, 2 h; Potency, µM, for inactives: max response, negative = inhibition, hits mostly inhibitors; 400,000 compounds, 0.93% hits
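Compounds are added to VDR with labelled SRC2-3 coactivator peptide and held 2 h at room temperature. Inhibition of the VDR–peptide interaction is then read as a change in fluorescence polarization.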
Tau fibril FP = qHTS for Inhibitors of Tau Fibril Formation, Fluorescence Polarization; Microtubule-associated protein tau (Homo sapiens), P10636; K18 P301L tau heparin fibrillization, Alexa594 FP, 6 h; Potency, µM (doses to about 57.7 µM), without a hit: at the highest dose activity, negative = inhibition, usual class: inhibitors; 280,000 compounds, 0.39% hits; AID 1468, 2008; also: nearly all actives have a fitted effect of over 55% in size
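FP of Alexa 594-tau after heparin (20 uM) induction. Substrate: human K18 P301L, 15 uM unlabeled, 0.24 uM labeled. Buffer 100 mM sodium acetate pH 7. 6 hr, 37 C.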
PLK1 PBD block = qHTS for Inhibitors of PLK1-PDB (polo-like kinase 1 - polo-box domain): Primary Screen | Plk1 PBD binding of FITC phosphopeptide, fluorescence polarization | Serine/threonine-protein kinase PLK1 (Homo sapiens), P53350 | 360,000 compounds, 2.8% hits | Potency, µM, inactives show max response, negative = inhibition, hits mostly inhibitors; also: series mostly up to about 57 µM; nearly all actives have a fitted effect of over 65% in size
Target sequence (P53350 whole entry, looked up, the tested form may be a part): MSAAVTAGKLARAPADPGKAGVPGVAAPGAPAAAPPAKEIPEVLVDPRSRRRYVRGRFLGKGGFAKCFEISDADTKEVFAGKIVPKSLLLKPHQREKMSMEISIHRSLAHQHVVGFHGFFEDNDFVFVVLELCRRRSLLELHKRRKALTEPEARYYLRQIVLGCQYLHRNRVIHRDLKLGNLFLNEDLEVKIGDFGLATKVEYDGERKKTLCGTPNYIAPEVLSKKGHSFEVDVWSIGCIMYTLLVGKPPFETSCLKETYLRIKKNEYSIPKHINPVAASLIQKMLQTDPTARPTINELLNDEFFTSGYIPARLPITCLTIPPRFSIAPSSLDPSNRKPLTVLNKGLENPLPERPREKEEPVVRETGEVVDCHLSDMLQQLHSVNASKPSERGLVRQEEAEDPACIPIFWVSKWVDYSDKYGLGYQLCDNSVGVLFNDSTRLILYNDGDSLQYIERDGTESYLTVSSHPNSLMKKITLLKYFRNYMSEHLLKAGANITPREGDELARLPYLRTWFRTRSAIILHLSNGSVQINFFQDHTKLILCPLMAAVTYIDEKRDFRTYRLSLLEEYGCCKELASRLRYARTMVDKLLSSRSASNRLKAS
Tau fluor counter = Counterscreen qHTS for Inhibitors of Tau Fibril Formation, Fluorescence Polarization; AID 1463, 2008; tau K18 P301L (four-repeat tau fragment) Alexa594 fluorescence, heparin fibrillization; Potency, µM (titrated, usually from 57.7 µM), for inactives: at the highest dose activity change, negative = decrease; 280,000 compounds, 0.93% hits; also: nearly all actives have a fitted effect of over 55% in size
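Human K18 P301L tau (15 uM unlabeled plus 0.24 uM Alexa 594-labeled, final) in 100 mM sodium acetate pH 7 was mixed with compound and 20 uM heparin and incubated 6 hr at 37 C.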
Sfp PPTase inh = qHTS Assay for Inhibitors of Bacillus subtilis Sfp phosphopantetheinyl transferase (PPTase); 310,000 compounds, 3.5% hits; Biochemical Sfp PPTase activity, qHTS; Potency, µM, inactives show largest response in the series, negative = inhibition, hits mostly inhibitors;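 also: the enzyme is Sfp with the accession as filed and its product quenches rhodamine fluorescence; 0% = enzyme reaction without inhibitor and -100% = no enzyme wells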
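Fluorescence-quenching assay: 15 nM Sfp-PPTase preincubated 15 min at room temperature with compound, then 5 uM rhodamine-CoA and 12.5 uM BHQ-2-labelled YbbR peptide added. Fluorescence (ex 525/em 598 nm) read at start and after 30 min; difference gives rate.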
* marks the source's active call; other numbers are inactive results; ? = inconclusive; . = no result given; ! = repeats disagree; [ ] = dose if it differs, or a comment. Calls follow the shape of the dose curve; as a rule, active = well fitted curve in the direction sought with a large enough effect; inconclusive = small, poorly fitted or top-dose-only effect, or another doubt; inactive = no such curve, though single readings can be large; an effect the other way counts as inactive or inconclusive. Unless noted, % is scaled to controls: 0 for no effect and ±100 for the full control effect; potency is read from the fitted curve at half-maximal effect.

SMILES | Tau ThT inhib | VDR inh | Tau fibril FP | PLK1 PBD block | Tau fluor counter | Sfp PPTase inh
CN(CC(=O)Nc1cccc(F)c1)C(=O)CCSc1ccc(F)cc1 | . | -15.4% | . | -11.3% | . | .
CCOC(=O)C1=C(c2ccccc2)N=c2s/c(=C\c3cc(OC)c(OC)c(OC)c3)c(=O)n2C1c1cccs1 (stereo not given) | -8.2% | 16.3% | -6.2% | -6.5% | -12.0% | 13.8%
CS(=O)(=O)N(Cc1nnc(-c2cccs2)o1)c1ccc(Cl)cc1F | -1.5% | -21.5% | -3.9% | 11.9µM* | -7.6% | 12.1%
N#Cc1ccccc1OCC(=O)Nc1nc(-c2ccccn2)cs1 | . | . | . | 26.7µM* | . | .
S=c1[nH]nc(-c2cnccn2)n1-c1ccccc1 | 3.0% | 0.8% | -3.4% | -2.7% | 5.0% | 56.2µM*
Cc1ccc(CNC(=O)c2ccc(Cn3c(=O)c4ccccc4n(CC(=O)Nc4ccc(C)cc4C)c3=O)cc2)cc1 | 1.9% | -12.1% | ? | . | -8.7% | .
CNC(=O)C1C(=S)NC(N)=C(C#N)C1c1ccccc1 (stereo not given) | 20µM* | 20µM* | 15.8µM* | 26.7µM* | -28.4% | 3.98µM*
C[C@H]1CN(S(=O)C(C)(C)C)[C@@H](CCO)/C1=C\CCO (stereo not given in full) | . | -19.8% | . | -0.8% | . | .
CCCCNC(=S)Nc1cccc2cnccc12 | -8.9% | 0.3% | 2.6% | ? | -7.1% | -17.3%
CC(C)(C)[C@H]1CCC(=O)N([C@H](CSc2ccccc2)Cc2ccccc2)CC1 | . | -21.3% | . | -19.0% | . | -0.7%
NC(=S)Nc1cccc2cccnc12 | -5.8% | 2.0% | -3.8% | -11.8% | -8.1% | ?
C/C(=N\NC(=O)c1ccc(-c2ccccc2)cc1)C1C(=O)c2ccccc2C1=O | -11.1% | 7.5% | 4.8%[2.34 µM] | -19.1% | -10.8% | 4.1%
COc1cc([N+](=O)[O-])ccc1NC(=O)C1C2C=CC(C2)C1C(=O)O (stereo not given) | . | 4.9% | . | -2.6% | . | 31.6µM*
Cc1ccc(C(C[N+](=O)[O-])c2c(C)[nH]n(-c3ccccc3)c2=O)cc1 (stereo not given) | ? | 44.7µM* | 1.4% | -27.9% | -3.4% | -15.6%
Nc1nc(SCC(=O)c2ccc(Oc3ccccc3)cc2)n[nH]1 | -11.9% | -28.3% | 0.8% | -27.2% | -11.0% | 50.1µM*
CC(C)(C)C(=O)OCc1cn(-c2ccc(Cl)cc2)nn1 | -1.0% | -2.8% | -1.3% | -2.6% | -4.6% | 6.0%
Cc1cccc(NC(=O)C(=O)NCC(c2ccc3c(c2)OCO3)N2CCOCC2)c1C (stereo not given) | -9.3% | -6.8% | -1.8% | . | -9.7% | .
O=C(NCCc1ccc(O)c(Br)c1)c1ccc(Br)o1 | . | . | . | -8.1% | . | .
COc1ccc(-n2nc3c(N4CCC(C(=O)NCC(C)c5ccccc5)CC4)nnc(C)c3c2C)cc1 (stereo not given) | . | ? | . | 6.7µM* | . | 13.4%
Cc1cccc(CNC(=O)c2ccccc2NC(=O)C2=CSCCO2)c1 | . | -0.2% | . | ? | . | 4.8%
CC(C)CCNC(=O)Nc1ccc2c(c1)N(Cc1ccccc1)C(=O)c1ccccc1S2 | 9.6% | -2.2% | 14.1µM* | . | -23.9% | .
CCOc1cc(C(=O)Nc2cc3c(cc2N2CCCC2)n(C)c(=O)c(=O)n3C)cc(OCC)c1OCC | ? | 3.3% | -2.7% | . | -11.0% | .
Cc1c(NC(=O)COC(=O)C2=COCCO2)cccc1[N+](=O)[O-] | . | -29.0% | . | -4.1% | . | .
S=c1[nH]nc(-c2ccncc2)n1/N=C/C=C/c1ccco1 | ? | 10.4% | -4.1% | ? | -23.1% | 44.7µM*
CCCCCC(=O)Nc1sc(C)c(C)c1C#N | -21.5% | ? | -4.7% | 10.6µM* | -14.4% | 79.4µM*
SMILES | Tau ThT inhib | VDR inh | Tau fibril FP | PLK1 PBD block | Tau fluor counter | Sfp PPTase inh
CC1CCC2(CC1)NC(=O)N(NC(=O)C1CCN(C(=O)c3ccc(Cl)cc3)CC1)C2=O (stereo not given) | . | -13.5% | . | 4.1% | . | .
Cn1cc(C(=O)NCc2ccc(F)cc2)cn1 | -3.5% | 0.7% | 4.6% | 23.8µM* | 0.4% | 8.6%
Cc1conc1NC(c1cccs1)c1ccc2cccnc2c1O (stereo not given) | ? | . | 1.5% | . | -25.0% | 50.1µM*
COc1ccc(NC(=S)NC(=NS(=O)(=O)c2ccc(Cl)cc2)c2ccccc2)cc1 | . | -19.3% | . | 11.9µM* | . | .
Cn1c(=O)c2c(ncn2Cc2ccccc2)n(C)c1=O | -4.3% | -24.6% | 11.1% | 26.7µM* | -1.7% | 17.9%
CNC(=O)/C(=C\c1ccco1)NC(=O)c1ccco1 | . | -12.6% | . | -11.1% | . | 11.4%
CC(=O)N1CCN(CC(=O)Nc2sccc2C#N)CC1 | -11.3% | -5.2% | 2.3% | 23.8µM* | -8.3% | 0.2%
CCOc1ccc(NC(=O)CN2CCN(c3ccc(F)cc3)CC2)cc1 | . | -11.9% | . | 1.0% | . | 11.3%
CCc1nc2ccc(C(=O)Nc3cc(-c4ccccc4)ccc3OC)cn2c1N(CCN(C)C)CC1CC1 | . | . | . | -4.7% | . | .
O=C(O)/C(=C\c1ccc(F)cc1)c1ccc(-c2ccccc2)cc1 | . | -17.4% | . | 23.8µM* | . | 11.2%
CC(CNC(=O)c1ccc2nc(Cc3ccccc3)oc2c1)c1ccccc1 (stereo not given) | -10.6% | 2.7% | 1.7% | . | -11.0% | .
C=CCOC(=O)NC(c1ccc(F)c(F)c1)S(=O)(=O)c1ccc(Cl)cc1 (stereo not given) | -3.3% | 9.3% | 0.2% | . | -5.5% | -1.1%
O=[N+]([O-])c1ccc(C(=S)N2CCCC2)cc1 | -9.4% | -28.6% | -1.5% | 21.2µM* | 1.0% | 50.1µM*
COc1ccc(C(=O)Nc2nnc(S(=O)(=O)N3CCCCCC3)s2)cc1OC | ? | 3.0% | -5.9% | -17.2% | -25.3% | 9.6%
O=C(CCCN1C(=O)/C(=C\c2ccccc2)SC1=S)Nc1ccc(O)cc1 | ? | 13.7% | 14.1% | -12.0% | 14.1µM*[quencher] | -0.9%
Cc1ccc(N2CCN(S(=O)(=O)c3ccc4c(c3)oc(=O)n4C)CC2C)cc1 (stereo not given) | . | 5.6% | . | -0.8% | . | 8.7%

Source: PubChem BioAssay (National Center for Advancing Translational Sciences (NCATS))
